We go through eight molecules from PubChem BioAssay (NCI).

Common to all, as to assay: NCI-60 one-dose screen, 48 h (100 = growth as untreated, 0 = no growth, -100 = all killed)
What all share (details): 10 µM unless noted

Assay [1] deals with NCI-H23 lung.
Assay [2] deals with NCI-H226 lung.
Assay [3] concerns NCI-H322M lung.
Assay [4] has as its system HOP-62 NSCLC.
For assay [5], the system named is NCI-H460 lung.
Assay [6] concerns NCI-H522 lung.
For assay [7], the system named is A549/ATCC NSCLC.
The subject of assay [8] is 786-0 renal.
Assay [9] has as its system COLO 205 colon.
The subject of assay [10] is DU-145 prostate.
Assay [11] concerns K-562 leukemia.
The test system of assay [12] is MALME-3M melanoma.
In assay [13] the test system is MDA-MB-231 breast.
Assay [14] has as its system RXF 393 renal.
The subject of assay [15] is SF-268 CNS.
Assay [16] has as its system SF-295 CNS.
Assay [17] deals with SF-539 CNS.
Assay [18] has as its system UACC-257 melanoma.
For assay [19], the system named is M14 melanoma.

Compounds without any hit were thinned out: in the full panel of roughly 83,000, 20% have a hit.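 Single-dose data. Exposure time 48 hours. Values below 10 considered active.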 Values without a mark were called inactive. Activity calls are given as the source filed them.

As for `O=C(NNC(=O)c1cccc(Cl)c1)c1ccccc1`, the growth is 108% in assay [1]; 96.2% in assay [2]; 107% in assay [3]; 109% in assay [4]; 106% in [5]; 111% in [6]. The growth in assay [7] was 97.6%; in [8], 102%; in [9] it was 116%; in [10], 110%; in assay [11] it was 114%; in [12] it was 106%. For the same molecule, the growth in assay [13] was 113%; in assay [14] it was 109%; in [15] it was 108%; in assay [16], 106%; in assay [17], 107%; in [18], 110%. In addition, the growth in assay [19] was 112%.
With `COc1cccc(-c2cc(-c3cccs3)c(C#N)c(=O)[nH]2)c1`, the growth in [1] is 98.9%; in assay [2], 110%; in assay [3] it was 108%; in assay [4], 108%; in assay [5], 102%; in assay [6], 98.8%. Moreover, the growth in assay [7] is 102%; in assay [8] it was 94.1%; in assay [9], 111%; in [10], 108%; in assay [11], 102%; in [12], 110%. Moreover, the growth was 106% in assay [13]; 117% in assay [14]; 104% in [15]; 102% in assay [16]; 101% in [17]; 115% in [18]. Also, the growth in assay [19] was 105%.
Turning to `Cc1ccccc1Nc1n[nH]c(Cc2ccccc2)n1`, the growth in assay [1] was 102%; in [2], 100%; in assay [3], 99.1%; in assay [4], 94.6%; in [5], 108%; in [6], 58%. For the same molecule, the growth in assay [7] is 100%; in assay [8] it was 105%; in [9] it was 122%; in assay [10] it was 103%; in assay [11], 72%; in [12] it was 101%. Moreover, the growth in assay [13] was 110%; in assay [14], 108%; in assay [15], 101%; in assay [16], 103%; in assay [17], 107%; in assay [18], 92.7%. Besides, the growth in assay [19] is 106%.
For the molecule `CCN1C(=O)N(CC)C2C1N=C(SC)N2/N=C/C=C/c1ccccc1OC` (configuration not stated), the growth is 21.9% in assay [1]; 34.8% in [2]; 31.7% in assay [3]; 25.2% in [4]; 6.18% (active) in assay [5]; -32.8% (active) in assay [6]. Also, the growth in assay [7] was 17.7%; in assay [8], 14.5%; in assay [9], -48.9% (active); in assay [10], 5.61% (active); in [11], 6.68% (active); in [12], 31.9%. The growth was 21.2% in [13]; 11% in assay [14]; 23.5% in [15]; 10.6% in assay [16]; -4.87% (active) in assay [17]; 55.3% in [18]. Also, the growth in assay [19] is 4.55% (active).
`CCn1c(=O)c(C(=O)NCCCO)c(O)c2ccccc21`: the growth was 110% in assay [1]; 99.1% in assay [2]; 134% in assay [3]; 101% in assay [4]; 111% in assay [5]; 101% in [6]. The growth in [7] is 103%; in assay [8], 106%; in [9], 110%; in assay [10] it was 122%; in assay [11] it was 89.9%; in assay [12] it was 123%. The growth is 106% in assay [13]; -24.8% (active) in [14]; 94.3% in [15]; 110% in [16]; 96.8% in assay [17]; 125% in [18]. Besides, the growth in [19] is 124%.
As to `NS(=O)(=O)c1ccc(CCn2c(SCC(=O)N/N=C/c3ccccc3O)nc3ccccc3c2=O)cc1`, the growth in assay [1] was 65.4%; in assay [2], 51.1%; in assay [3], 77.5%; in assay [4] it was 44.4%; in assay [5] it was 23.1%; in [6] it was 8.06% (active). In addition, the growth in assay [7] is 53.9%; in assay [8], 41.7%; in assay [9] it was 49.9%; in [10], 42.7%; in [11], 9.2% (active); in assay [12], 62.3%. The growth in assay [13] was 63.4%; in assay [14], 46.7%; in assay [15], 55.8%; in [16], 39.7%; in assay [17], 25.6%; in assay [18], 55.6%. Also, in assay [19], the growth is 41.5%.
As for `C=CCN1C(=O)/C(=c2\sc3n(c2=O)C2C(NN=3)N(CC)C(=O)N2CC)c2ccccc21` (configuration not stated), the growth in assay [1] is 26.7%; in assay [2] it was 62.7%; in assay [3], 49.4%; in [4], 32.4%; in assay [5] it was 9.1% (active); in assay [6], -15.9% (active). Besides, the growth is 23.9% in assay [7]; 32.3% in assay [8]; -14.2% (active) in assay [9]; 17% in assay [10]; 10% in assay [11]; 66% in [12]. Moreover, the growth in assay [13] is 47.1%; in assay [14], 7.25% (active); in assay [15], 47.3%; in assay [16] it was 12.9%; in assay [17], 4.08% (active); in [18], 63.3%. Besides, in [19], the growth is 14.4%.
Take `CC(=O)c1ccc(Br)c([N+](=O)[O-])c1`: the growth was 106% in [1]; 112% in [2]; 107% in [3]; 109% in [4]; 109% in assay [5]; 27.6% in [6]. The growth in [7] is 100%; in assay [8] it was 95.4%; in assay [9], 127%; in assay [10], 113%; in assay [11] it was 89.7%; in assay [12], 98.6%. In addition, the growth in assay [13] was 117%; in assay [14], 113%; in assay [15], 117%; in [16], 96.9%; in [17], 107%; in assay [18], 111%. Moreover, the growth in [19] is 97.2%.
